Screens as filed in PubChem.
Compounds with a hit are over-represented: about 1.7% of the library has one in this group of screens.
NOD2 RIPK2 PPI = NOD2-RIPK2 protein interaction inhibition; inhibition, % at 4.98 µM; CHO BLA complementation NOD2-RIPK2, CCF4 ratio; hit rate 0.38% among 360,000; AID 624267; O43353; in the data active means inhibition above about 21%;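 further: 0% = vehicle only and 100% = reference blocker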
Myeloid diff MLP = myeloid differentiation induction; ER-HoxA9 myeloid progenitors, lysozyme-GFP differentiation, flow cytometry; calls only at 10 µM; hit rate 1% among 360,000; AID 624256;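 active means normalized GFP-positive differentiation at or above the plate's own cutoff, the solvent-only control mean plus 3 SD; inconclusive means no clear call, values can overlap the other calls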;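 further: cells exposed to compound for four days before flow analysis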
TLR9-MyD88 block = inhibitors of human TLR9-MyD88 binding. CHO BLA complementation TLR9-MyD88, CCF4 FRET ratio. Q9NR96+Q99836. hit rate 0.21% among 340,000. inhibition, % at 4.98 µM. AID 504734;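 active means inhibition above the mean over all tested compounds plus 3 SD, cut at about 21% in these data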;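 further: 0% = DMSO only wells and 100% = clavulanate BLA inhibitor control wells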
ABCB6 inh 2 = blocks the human ABCB6 transporter; fluorescence ratio to DMSO, % at 10 µM; Q9NP58; AID 602162; K562-ABCB6 porphyrin accumulation, flow cytometry, 1 h; hits give low values; hit rate 0.19% among 360,000;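 active means fluorescence ratio to DMSO below 75%, the collection mean minus 3 SD; inconclusive means too few cells collected in the well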;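 further: signal is porphyrin accumulated inside mitochondria; 100% equals median channel fluorescence of DMSO control wells; lower ratio means ABCB6 inhibition with less porphyrin fluorescence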
TLR4-MyD88 BLA = blocks binding of human TLR4 to MyD88; HeLa CL3-4 TLR4/MyD88 BLA complementation, FRET ratio; O00206+Q99836; hit rate 0.18% among 200,000; inhibition, % at 8.4 µM; AID 861; in the data active means inhibition above about 25%;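 further: 0% = vehicle and 100% = reference inhibitor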
ABCB6 blocker 1 = human ABCB6 transporter inhibition. shares compounds with ABCB6 inh 2. K562-ABCB6 porphyrin accumulation, flow cytometry, 1 h; hits give low values. ratio response (% of DMSO), % at 10 µM. 700 tested, under 10 active. AID 602430;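 active means repeat-averaged ratio response below 75% of DMSO, the collection mean minus 3 SD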;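 further: median porphyrin fluorescence at 575 nm with 488 nm excitation from mitochondria; lower ratio means less porphyrin signal so ABCB6 inhibition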
* = called active by the depositor; i = inactive; ? = inconclusive; · = no result given.

SMILES	NOD2 RIPK2 PPI	Myeloid diff MLP	TLR9-MyD88 block	ABCB6 inh 2	TLR4-MyD88 BLA	ABCB6 blocker 1
O=C(c1cccc(S(=O)(=O)N2CCc3ccccc32)c1)N1CCN(c2ccccn2)CC1	0.0	i	-1.4	96.0	-14.5	·
O=C(CCC(=O)c1cccs1)Nc1ncccc1O	-1.1	i	0.1	95.0	·	·
COc1ccccc1-c1cc(C(F)(F)F)n2ncc(S(=O)(=O)c3ccccc3)c2n1	9.2	i	-0.3	98.0	16.9	·
CC1CCCCC1NC(=O)c1cc2c(s1)CS(=O)(=O)C2 (centres undefined)	-4.9	i	10.6	71.0*	-4.0	98.0
O=C(O)COCC(=O)N1CCCN(c2nccc(C(F)(F)F)n2)CC1	3.0	i	-9.5	50.0*	·	102.0
C=CCN1C(=O)c2ccc(C(=O)N(CC(C)C)c3c(N)n(CCCC)c(=O)[nH]c3=O)cc2C1=O	-0.7	i	3.7	97.0	·	·
CCOC(=O)c1c(C)[nH]c(C(=O)COC(=O)CCC2CCCC2)c1C	-4.3	i	-5.8	99.0	-7.7	·
CC(=O)c1cccc(-c2ccnc3c2CC(C(=O)Nc2ccc(F)c(Cl)c2)O3)c1 (centres undefined)	-5.3	i	·	94.0	·	100.0
CC[C@@H]1Cc2[nH]c(=O)[nH]c(=O)c2[C@H](c2ccc(Cl)cc2)O1	-8.8	i	·	106.0	·	·
COc1ccc(C2=CN3CCCCC3CC2=O)cc1OC (centres undefined)	4.7	i	-10.8	100.0	·	·
CC(NC(=O)C12CC3CC(CC(O)(C3)C1)C2)c1ccc(Cl)cc1Cl (centres undefined)	6.5	i	2.3	105.0	·	·
Cc1ccc(S(=O)(=O)N2CCN(C(=O)CN3CCOCC3)C2C(C)C)cc1 (centres undefined)	-16.6	i	5.4	59.0*	-4.9	102.0
Cc1ccc(C(=O)O/N=C/c2c(N3CCOCC3)n(C)c3ccccc23)cc1	-1.6	i	0.6	92.0	-1.4	·
CCC(C)NC(=O)C(=O)NCc1ccccn1 (centres undefined)	-5.8	i	-6.8	96.0	-1.5	·
Cc1cc(OCCOCCN(C)CCO)cc(C)c1Cl	-15.2	i	2.8	97.0	-11.4	·
CCCS(=O)(=O)NC(=O)C1(C)CCN1C(=O)Cc1ccc(Cl)cc1Cl (centres undefined)	0.0	i	·	99.0	·	·
C=CCN1C=CC(=O)[C@@H](OC(=O)Nc2ccc(Br)cc2)[C@H]1c1ccccc1Br	0.5	i	8.9	85.0	·	·
COc1ccc(NC(=O)COC(=O)CN2C(=O)C3CCCCC3C2=O)cc1OC (centres undefined)	-21.6	i	-5.2	97.0	·	·
CCc1cc(C(=O)N(C)CC(=O)N(CC(C)C)c2c(N)n(CC(C)C)c(=O)[nH]c2=O)sc1C	1.3	i	1.3	101.0	·	·
Cc1ccccc1N1C(=O)[C@@H]2Cc3ccccc3CN2C1=O	2.6	i	6.1	68.0*	1.6	98.0
N#Cc1c(-c2ccc(Cl)cc2)c2c([nH]c1=O)-c1ccccc1OC2	-10.4	i	-8.2	99.0	·	·
COc1cccc(OC)c1C(=O)OCC(=O)Nc1ccc(OC(F)(F)F)cc1	6.9	i	-5.7	96.0	-1.2	·
COc1ccc(CCNC(=O)CN2c3cccc4cccc(c34)S2(=O)=O)cc1	2.7	i	-1.3	93.0	·	·
Cc1cc(NC(=O)CSc2nnnn2-c2ccc(C)c(Cl)c2)no1	8.6	i	-0.7	72.0*	·	99.0
O=C(NCc1ccco1)c1c2c(nc3ccccc13)CCC2	-11.7	i	-4.2	74.0*	-8.1	101.0
SMILES	NOD2 RIPK2 PPI	Myeloid diff MLP	TLR9-MyD88 block	ABCB6 inh 2	TLR4-MyD88 BLA	ABCB6 blocker 1
Cc1ccc(Cn2cc(CN3CC(N4CCCCC4)CS3(=O)=O)nn2)cc1 (centres undefined)	-3.4	i	·	99.0	·	·
CCC1=C(OC(=O)N(CC)CC)N2C(=O)OC(=NCCc3c[nH]c4ccccc34)[C@]2(Cc2ccccc2)[C@H]2C1=CC[C@H]1C(=O)N(CC)C(=O)[C@H]12	-10.7	i	-5.3	99.0	·	·
O=C(CCCc1ccccc1)N1CCc2ccccc21	-7.4	i	0.6	98.0	4.3	·
CCN(CC(=O)NC1CCS(=O)(=O)C1)S(=O)(=O)c1c(C)c(C)cc(C)c1C (centres undefined)	-14.9	i	-3.1	103.0	·	·
COCCCNC(=O)c1ccc2c(c1)CCN2S(C)(=O)=O	0.7	i	-1.0	69.0*	1.0	98.0
COCCn1c(=O)[nH]c2cc(C(=O)Nc3cc(OC)c(OC)c(OC)c3)ccc2c1=O	-4.6	i	-0.1	97.0	·	·
O=C(c1cccc(Br)c1)c1cn(-c2ccccc2)nc1C(=O)c1ccccc1	1.7	i	-6.2	96.0	-5.5	·
CN(C(=O)c1ccc(NC(=O)Cc2ccc(NC(=O)C3CCN(C(=O)CCc4ccccc4)CC3)cc2)cc1)C1CC1	-3.0	i	-4.5	93.0	·	·
COc1cc(C(=O)NCCC(=O)NCCc2ccc(Cl)cc2)cc(OC)c1OC	-4.4	i	-4.7	103.0	-3.0	·
COc1ccc(C2=CC(=O)C[C@H](c3ccc(F)cc3)C2)cc1OC	1.3	i	-0.3	95.0	·	·
Cc1nn2c(-n3ccnc3C)c3c(nc2c1-c1ccccc1)CCC3	-1.5	i	-6.8	99.0	8.6	·
Cc1ccccc1N(CC(=O)NCC1CCCO1)C(=O)CNS(=O)(=O)c1ccc(F)cc1 (centres undefined)	3.4	i	-8.3	98.0	·	·
CCCC(C(=O)NC1CCCC1)N(Cc1ccccc1)C(=O)c1snc(C(N)=O)c1N (centres undefined)	1.5	i	-5.6	67.0*	·	103.0
CC(OC(=O)c1ccc(=O)n(Cc2ccccc2)n1)C(=O)Nc1cccc(Cl)c1 (centres undefined)	6.3	i	-1.9	68.0*	·	101.0
O=C(NC1CCCCC1)N1CCC(c2nc(-c3ccc(S(=O)(=O)N4CCCC4)cc3)no2)CC1	-1.2	i	7.1	70.0*	10.7	103.0
CCOC(=O)N1CCN(C(=O)COC(=O)CNC(=O)c2ccc(C)cc2)CC1	3.5	i	11.7	100.0	·	·
O=C(Cc1cccs1)N1CCC(c2nc3c(nnn3Cc3ccccc3Cl)c(=O)[nH]2)CC1	3.8	i	-0.3	64.0*	-4.6	100.0
CCOC(=O)c1ccc(NC(=O)CSc2nnc(CNC(=O)c3ccco3)o2)cc1	-17.1	i	-3.3	14.0*	·	98.0
N/C(=N\OC(=O)CCCc1ccccc1)c1ccccc1Cl	2.9	i	4.2	93.0	·	·
C/[N+]([O-])=C\c1cccc(OCCN2CCN(c3ncc(C(F)(F)F)cc3Cl)CC2)c1	-10.4	i	-1.1	83.0	·	·
Cc1cc(C(=O)COc2ccc(Br)cc2F)c(C)n1CC1CCCO1 (centres undefined)	17.1	i	0.9	71.0*	·	97.0
COc1ccc(CCNC(=O)C23CN(Cc4ccccc4)CC2C(c2cccc([N+](=O)[O-])c2)=NO3)cc1 (centres undefined)	-1.5	i	-7.3	103.0	-16.4	·
